Columns and labels:
Experiment in all cases: PBM binding z-score (relative to random genomic background probes); higher = stronger binding; sequences stand for … in GC…GCGATTGACAGCGTAGAATGAAGG
[1] = test system: FXR:RXRa (NR concentration 270 nM, RXRa partner concentration 90 nM)
Outline: (§1)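 On custom Agilent 4×180K arrays, double-stranded probes with 34-nt variable regions carried direct-repeat seeds, single-nucleotide variants, half-site ablations or random human genomic background. Ligand-free nuclear receptor dimers were applied for 1 h, and binding was read with antibodies against each partner (one per run). Binding z-scores come from regression-normalized fluorescence, with the random background probes as reference.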

[2] = test system: LXRa:RXRa (NR concentration 270 nM, RXRa partner concentration 90 nM)
Outline: as §1

[3] = test system: LXRa homodimer (NR concentration 270 nM)
Outline: as §1

[4] = test system: LXRb:RXRa (NR concentration 270 nM, RXRa partner concentration 90 nM)
Outline: as §1

[5] = test system: LXRb homodimer (NR concentration 270 nM)
Outline: as §1

[6] = test system: PPARa:RXRa (NR concentration 270 nM, RXRa partner concentration 90 nM)
Outline: as §1

[7] = test system: PPARg:RXRa (NR concentration 180 nM, RXRa partner concentration 90 nM)
Outline: as §1

[8] = test system: PPARg:RXRa 270nM:90nM, anti-RXR (NR concentration 270 nM, RXRa partner concentration 90 nM)
Outline: as §1

[9] = test system: PPARg:RXRa 30nM:10nM, anti-RXR (NR concentration 30 nM, RXRa partner concentration 10 nM)
Outline: as §1

[10] = test system: PPARg:RXRa 90nM:30nM, anti-RXR (NR concentration 90 nM, RXRa partner concentration 30 nM)
Outline: as §1

Sequence	PBM binding z-score [1]	PBM binding z-score [2]	PBM binding z-score [3]	PBM binding z-score [4]	PBM binding z-score [5]	PBM binding z-score [6]	PBM binding z-score [7]	PBM binding z-score [8]	PBM binding z-score [9]	PBM binding z-score [10]
CGAACTAGGTCACCAGGAAAGTGAAGAGGTTGGA	3.52	2.48	-0.13	1.69	-0.3	5.05	8.48	7.2	5.35	6.86
ATATGTAGGTTCGGGTCATTCAGAAAGTAGGGAA	3.32	2.84	1.01	3.38	1.52	4.37	4.22	4.12	1.6	3.34
ATATGTAGGTTAGGGTCATTCATAAAGTAGGGAA	5.45	4.03	1.6	4.64	1.55	5.93	8.24	6.58	4.58	6.47
ATGTGTAGGTTAGGGTCATTCAGAAAGTAGGGAA	5.11	4.15	1.8	4.76	2.68	5.13	4.57	4.47	2.37	3.65
ATCGAAAGGTCGACGAGGAGAGTATACACCGTTT	3.22	3.26	-0.0644	2.71	0.517	4.05	2.55	2.76	1.4	1.8
ACTCGGAGGACAAATGTCAGAGCTACGCCAGTGA	-0.155	-0.111	-0.289	-0.522	-0.374	0.306	1.34	1.99	0.613	1.36
CGTCCAAGGGCAGCAGGTCAGTGAAAGCGACGTG	0.137	-0.0372	-0.847	-0.105	-1.37	0.938	0.305	0.501	-0.617	-0.019
ACTCGGAGGACAAAGGTCACAGCTACGCCAGTGA	5.25	5.76	3.07	4.75	0.774	5.97	9.11	7.86	6.87	8.74
TAGCCTAGGTCATTTGGCCAGTATAGTACGCATC	4.44	3.74	1.16	2.71	1.07	3.48	2.06	2.03	0.424	1.5
TGTCAGAGTTCAAAGGTAACGTAAGTATCCACAC	7.14	6.58	4.05	4.65	1.22	5.88	7.19	6.65	3.88	5.98
CCTGCTAGGTCAATGGTCAGCTCAAGCAGCTCGC	3.28	2.16	-0.232	1.42	0.134	3.19	4.54	5.03	2.8	5.14
TCTCGGAGGACACGAAGGTCAGCGCTTTCCAGAG	1.84	1.77	0.379	1.68	-0.754	2.31	0.453	2.02	2.12	1.93
GCTTACGGGTGAAAGGTTATAGCATGAATAGAAT	2.96	2.79	0.142	3	-0.294	5.7	9.88	8.08	7.78	8.71
ATACGTAGGTTAGGGTCATTCAGAAAGTAGGGAA	4.93	3.99	1.16	4.2	1.26	4.88	2.96	3.41	1.32	2.77
CGGACTAGGTCACCAGGACAGTGAAGAGGTTGGA	3.78	2.23	-0.177	1.34	-0.742	4.41	8.1	6.5	4.18	5.97
CCTAGTTGGTCAAGCTCACACACGCTATAGGTAC	0.0686	0.299	0.418	0.309	0.719	0.0262	0.838	0.282	0.0303	0.00108
ATATGTAGGGTAGGGTCATTCAGAAAGTAGGGAA	4.09	4.09	2.32	5.19	4.59	5.28	7.32	5.53	3.19	4.91
CGAACTAGGTCACCAAGACAGTGAAGAGGTTGGA	3.75	1.93	-0.0683	1.32	-0.272	5.11	8.16	6.46	4.53	6.57
GCTCGGAGGACAAGGTCACAGCTTTGTCCGTAGA	4.17	3.99	0.175	3.17	0.142	4.56	3.68	4.17	1.12	2.98
CTCGAAAGGTCGAGCTCAGGTGAGTATACCAAAC	5	3.57	-0.0751	3.02	-0.142	4.73	2.39	3.54	1.14	2.04
CCTAGTTGGCCAAGGTCACACACGCTATAGGTAC	3.78	3.61	1.6	3.73	0.597	3.8	2.42	2.88	0.959	1.94
CGAACTAGGTCAAAGGACAGTAAAAGGCGACGTA	4.06	2.48	0.208	2.04	-0.428	5.67	9.93	8.18	7.65	8.57
GATAAAGGGTCAGCTAGAGGCCAGAGTATGGAAA	5.39	3.97	0.0664	3.27	0.0558	5.06	4.3	4.76	2.03	3.31
